Sampled rows, rich in hits. Any-hit rate of the full collection: about 4%.
GRP78 ERSR act: qHTS for Inducers of the Endoplasmic Reticulum Stress Response (ERSR) in Human Glioma: qHTS. U87-MG GRP78 promoter luciferase reporter, 16 h. Potency, µM, actives largely listed as activators. 420,000 tested, 0.02% active; active = well fitted activation curve with a large enough effect; inconclusive = small, poorly fitted or top-dose-only effect; inactive = no such curve, though single readings can be large or run the other way; also: series mostly up to about 76 µM; nearly all actives have a fitted effect of over 35% in size
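Stably transfected U87-MG glioma cells carrying a GRP78-based luciferase sensor; 16 h compound incubation. Luminescence end-point read 10 min after Bright-Glo addition at room temperature.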
D1 agonist: Allosteric Agonists of the Human D1 Dopamine Receptor: qHTS | D(1A) dopamine receptor (Homo sapiens), P21728 | HEK293 T-REx D1 cells, calcium flux, agonist mode | activation, % at 2 µM | 360,000 tested, 1% active | AID 504660, 2011
Target sequence (P21728 whole entry, looked up): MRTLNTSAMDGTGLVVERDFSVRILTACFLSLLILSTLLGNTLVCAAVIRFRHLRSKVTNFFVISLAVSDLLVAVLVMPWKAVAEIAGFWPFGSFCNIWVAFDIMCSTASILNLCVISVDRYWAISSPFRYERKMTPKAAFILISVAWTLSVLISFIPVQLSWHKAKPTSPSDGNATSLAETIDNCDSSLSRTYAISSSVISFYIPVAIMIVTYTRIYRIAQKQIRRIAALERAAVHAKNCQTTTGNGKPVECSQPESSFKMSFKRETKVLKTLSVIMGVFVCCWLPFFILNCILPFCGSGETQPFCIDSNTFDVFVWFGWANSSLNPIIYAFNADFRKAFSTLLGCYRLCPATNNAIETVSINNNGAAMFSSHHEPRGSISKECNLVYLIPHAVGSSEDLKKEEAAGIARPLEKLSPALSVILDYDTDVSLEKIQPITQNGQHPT
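Tetracycline-induced HEK293 TREx D1 cells, force-coupled to calcium signalling, were dye-loaded with a no-wash calcium kit. Compound was pin-added after a 10 s baseline. Fluorescence was read kinetically at 1 cycle/s for 180 s, with calcium rises flagged as agonism.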
D1 antag: Antagonist of Human D 1 Dopamine Receptor: qHTS; D(1A) dopamine receptor (Homo sapiens), P21728; HEK293 TREx D1 cells, calcium flux, dopamine EC80; hits give low values; activity change, negative = inhibition, % at 10 µM; 360,000 tested, 3.2% active; AID 504652, 2011; in the data active = activity change below about -30%
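After overnight tetracycline induction at 30 C, force-coupled D1 HEK293 cells took up a no-wash calcium dye at room temperature. Compounds were added and monitored 180 s, and the response to EC80 dopamine was then recorded.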
TRHR enhancer: qHTS for Small Molecule Agonists and Allosteric Enhancers of Human TRH Receptor: Primary Screen for Enhancers; TRHR cells, fluo-8 calcium fluorescence, EC20 TRH enhancement; 360,000 tested, 0.66% active; enhancement, % at 2 µM; AID 493056, 2011; in the data active = enhancement above about 30%
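Enhancer read-out: after compound pinning and an initial kinetic agonist-mode read, an EC20 of TRH (10 nM final) was injected and fluo-8 calcium signal (Ex 480/Em 530) followed at 1 s/cycle for 100 cycles in TRHR-expressing cells.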
D1 potentiator: Potentiators of Human D1 Dopamine Receptor: qHTS; D(1A) dopamine receptor (Homo sapiens), P21728; HEK293 TREx D1 cells, calcium flux, dopamine EC20 potentiation; potentiation, % at 10 µM; 360,000 tested, 0.036% active; AID 504651, 2011; in the data active = potentiation above about 30%
TRHR ag: qHTS for Small Molecule Agonists and Allosteric Enhancers of Human TRH Receptor: Primary Screen for Agonists; AID 493084, 2011; TRHR cells, calcium flux fluo-8, FDSS agonist mode; 360,000 tested, 0.18% active; Thyrotropin-releasing hormone receptor (Homo sapiens), P34981; activation, % at 2 µM
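In this calcium-flux screen, cells bearing human TRHR are dye-loaded with fluo-8, baselined for 10 cycles, then exposed to library compounds; positive kinetic calcium responses during the agonist phase mark hits, with TRH as control.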
Of the large screens only hits and unclear results are named; the others gave an inactive call; ! = not confirmed by another sample. Rule as the data show it, unless noted: active = activation above about 30%; inactive = the rest.

COc1ccccc1NC(=O)CC(=O)Nc1ccccc1OC	none
CSc1nn(Cc2cccc(Cl)c2)c(N(C(C)=O)C(C)=O)c1S(=O)(=O)c1ccccc1	D1 antag -61
CC(NC(=O)[C@@H](C)NC(=O)[C@@H]1Cc2ccccc2CN1C(=O)OC(C)(C)C)c1ccccc1 (some centres not stated)	none
CCOc1ccc(C2CC(c3ccc(OC)cc3)n3ncnc3N2)cc1 (configuration not stated)	none
O=C(COC(=O)c1cc(F)c(F)cc1Cl)NC1CCCCCC1	none (no result: D1 agonist, D1 antag, TRHR enhancer, D1 potentiator, TRHR ag)
CN(C(=O)COC(=O)c1c2c(nc3ccccc13)/C(=C/c1cccc([N+](=O)[O-])c1)CCC2)C1CCS(=O)(=O)C1 (configuration not stated)	none
COc1ccccc1CC(=O)Nc1cccc(S(=O)(=O)N2CCOCC2)c1	none
O=C(CCn1cnnn1)N1CCCC(Nc2ccc(F)cc2)C1 (configuration not stated)	D1 antag -35
CCOC(=O)CN1C(=O)NC2NC(=O)NC21 (configuration not stated)	none
Clc1ccc(OCCN2CCOCC2)cc1	TRHR enhancer 36.0
Cc1ccc(C(=O)/C=C/Nc2ccc(S(=O)(=O)Nc3cc(C)nc(C)n3)cc2)cc1	D1 antag -56.6
COc1cccc(-n2c(SCC(=O)N3CCCc4ccccc43)nc3c([nH]c4ccccc43)c2=O)c1	D1 antag -35
COc1ccc(OCCSc2nnc(CCNC(=O)c3ccc(OC)cc3)n2C)cc1	none
COc1cccc(C(=O)NNC2=C(C(=O)C(F)(F)F)CCC2)c1	TRHR enhancer 33
COc1ccc(C2=NN(c3ccccc3)C(c3ccc(OC)c(OC)c3)C2)cc1 (configuration not stated)	none
CN(C)c1ccc(/C=C2\C(=N)N3C(=NC2=O)Sc2cc(S(C)(=O)=O)ccc23)cc1	D1 agonist 78.2, TRHR ag 33.9 (no result: GRP78 ERSR act)
CCCCNC(=O)CN1C(=O)NC2NC(=O)NC21 (configuration not stated)	D1 antag -43.2
O=C(CN1C(=O)NC(c2ccccc2)(c2ccccc2)C1=O)NC1CCS(=O)(=O)C1 (configuration not stated)	none
COC(=O)CC1=C(C(=O)OC)C(c2ccncc2)C(C#N)=C(N)O1 (configuration not stated)	none
Cc1cccc(NC(=O)c2ccc(Cl)c(S(=O)(=O)N3CCCCCC3)c2)n1	none (no result: D1 potentiator)
Cc1cc(C(=O)N2CCC(Cc3ccccc3)CC2)ccc1[N+](=O)[O-]	D1 antag -31.7
CCOC(=O)c1ccc(/C=C2/C=C(c3ccccc3)N(c3ccc(Cl)c(C(=O)O)c3)C2=O)cc1	D1 agonist 103
Cc1cc(C)c(C)c(S(=O)(=O)N2CCC(C(=O)NCC(c3ccccc3)N(C)C)CC2)c1C (configuration not stated)	none
CC(C(=O)NC1CCCC1)N(C(=O)CS(=O)CC(=O)Nc1ccc(F)cc1)c1ccc2c(c1)OCCO2 (configuration not stated)	D1 antag -52
Cc1ccc(C2=CC(=O)C[C@H](c3ccc4c(c3)OCO4)C2)cc1	none (no result: D1 antag)
CCN1C(=O)C(=O)c2cc(C)ccc21	none (no result: D1 agonist, D1 antag, TRHR enhancer, D1 potentiator, TRHR ag)
Cc1ccc(N(CC(=O)NCCSc2ccccc2)S(=O)(=O)c2ccc(F)cc2)cc1	D1 antag -31
Cc1ccc(CNC(=O)CCS(=O)(=O)c2cc3c(cc2C)NC(=O)CO3)cc1	D1 antag -31.8!
COc1ccc(CCNc2oc(Cc3cccc4ccccc34)nc2C#N)cc1OC	none
Cc1ccccc1N=Nc1c(O)n(C)c2ccccc12	D1 antag -39
CS(=O)(=O)c1ncc(Cl)c(C(=O)N2CCN(c3cccc(Cl)c3)CC2)n1	D1 antag -50.0
O=C(O)c1c2ccccc2cc2ccccc12	none (no result: D1 agonist, D1 antag, TRHR enhancer, D1 potentiator, TRHR ag)
COc1cc(/C=C(/C#N)C(=O)Nc2ccc(C)cc2)ccc1Oc1nc(Cl)ncc1F	D1 antag -31
Cc1c(C2=CCN(S(=O)(=O)c3cccc(Cl)c3)CC2)c2ccccc2n1CC(=O)N1CCCC1	none
COc1cccc(CN2CCN(Cc3cc(OC)c(OC)c(OC)c3)CC2)c1OC	none
C/C(=N\NC(=O)c1nnn(-c2nonc2N)c1-c1ccc2c(c1)OCO2)c1cccs1	D1 agonist 183, TRHR enhancer 31
O=C(NCCc1csc2nc(-c3ccccc3F)nn12)c1ccccc1C(F)(F)F	none
COc1ccc(-n2c(SCC(=O)NCC3CCCO3)nc3c([nH]c4ccccc43)c2=O)cc1 (configuration not stated)	D1 antag -31
CCn1c(Cc2ccccc2)nnc1SCC(=O)Nc1ccc(N)cc1	none
O=C(CCc1nc(-c2ccccc2F)no1)Nc1cccc(C(F)(F)F)c1	D1 agonist 31.5
CCN1CCN(c2ccc(NC(=O)COc3ccccc3Cl)cc2)CC1	D1 antag -42
CC(=O)c1ccc(NC(=O)CN(C)S(=O)(=O)c2cc3c(cc2Cl)NC(=O)CO3)cc1	none
O=C(Nc1cc(Oc2ccc(Cl)cc2)cc([N+](=O)[O-])c1)c1ccco1	none
COC(=O)c1ccccc1NC(=O)Cn1cnc2cc(C)c(C)cc21	D1 agonist 38
Cc1cccc(N(C)S(=O)(=O)c2ccc(-c3cnc(C4CC4)o3)cc2)c1	D1 antag -38
O=C(COC(=O)c1cc(=O)[nH]c2ccccc12)Nc1cccc(S(=O)(=O)N2CCOCC2)c1	none
Cc1ccc(-c2cc(-c3ccccc3)[nH]c(=S)c2C#N)cc1	none
CCc1ccc(NC(=O)C(=O)NCC(c2cccnc2)N2CCc3ccccc3C2)cc1 (configuration not stated)	none
COc1ccc(CCNC(=O)C(=O)NCC(c2ccco2)S(=O)(=O)c2ccc(F)cc2)cc1 (configuration not stated)	TRHR enhancer 36 (no result: D1 antag)
CCS(=O)(=O)N1CCC(C(=O)NC2CCCCCCC2)CC1	none
C=CCC(NCc1ccccc1)c1ccc(OC)cc1 (configuration not stated)	D1 antag -34
Cc1c(C(=O)Nc2cccc(C(F)(F)F)c2)sc2nc3n(c(=O)c12)CCCC3	D1 agonist 36
CCc1ccc(C=O)cc1	none (no result: D1 agonist, D1 antag, TRHR enhancer, D1 potentiator, TRHR ag)
O=C(Cc1cccs1)NCCN1CCOCC1	none
O=C(OCc1ccc([N+](=O)[O-])cc1)C1CC(=O)N(CCc2ccccc2)C1 (configuration not stated)	D1 antag -40.2
Cc1ccccc1CSc1nc2c(sc3ccccc32)c(=O)n1CCCC(=O)NCCCOC(C)C	D1 antag -40

Compound activity (PubChem BioAssay)
